# Experimental data taken from PubChem BioAssay AID1645887 (National Center for Advancing Translational Sciences (NCATS), 2021).
# Several values for one entry are separate records, joined by “and”; a condition that tells them apart may be missing. Equal entries are not always repeated. The campaign covered roughly 16,000 compounds. About 40 (0.2%) were called active. Another 1% or so got no clear call; they are omitted. What follows is part of a selection rich in actives, with near analogues and random picks from the rest. A number with no mark means an inactive call. Calls come from the whole dose curve; as a rule, active = well fitted activation curve with a large enough effect; inconclusive = small, poorly fitted or top-dose-only effect, or another doubt; inactive = no such curve, though single readings can be large or run the other way.
# Molecular target: Rap guanine nucleotide exchange factor 4 (Homo sapiens) (UniProt Q8WZA2)
# Sequence (Q8WZA2 whole entry, looked up): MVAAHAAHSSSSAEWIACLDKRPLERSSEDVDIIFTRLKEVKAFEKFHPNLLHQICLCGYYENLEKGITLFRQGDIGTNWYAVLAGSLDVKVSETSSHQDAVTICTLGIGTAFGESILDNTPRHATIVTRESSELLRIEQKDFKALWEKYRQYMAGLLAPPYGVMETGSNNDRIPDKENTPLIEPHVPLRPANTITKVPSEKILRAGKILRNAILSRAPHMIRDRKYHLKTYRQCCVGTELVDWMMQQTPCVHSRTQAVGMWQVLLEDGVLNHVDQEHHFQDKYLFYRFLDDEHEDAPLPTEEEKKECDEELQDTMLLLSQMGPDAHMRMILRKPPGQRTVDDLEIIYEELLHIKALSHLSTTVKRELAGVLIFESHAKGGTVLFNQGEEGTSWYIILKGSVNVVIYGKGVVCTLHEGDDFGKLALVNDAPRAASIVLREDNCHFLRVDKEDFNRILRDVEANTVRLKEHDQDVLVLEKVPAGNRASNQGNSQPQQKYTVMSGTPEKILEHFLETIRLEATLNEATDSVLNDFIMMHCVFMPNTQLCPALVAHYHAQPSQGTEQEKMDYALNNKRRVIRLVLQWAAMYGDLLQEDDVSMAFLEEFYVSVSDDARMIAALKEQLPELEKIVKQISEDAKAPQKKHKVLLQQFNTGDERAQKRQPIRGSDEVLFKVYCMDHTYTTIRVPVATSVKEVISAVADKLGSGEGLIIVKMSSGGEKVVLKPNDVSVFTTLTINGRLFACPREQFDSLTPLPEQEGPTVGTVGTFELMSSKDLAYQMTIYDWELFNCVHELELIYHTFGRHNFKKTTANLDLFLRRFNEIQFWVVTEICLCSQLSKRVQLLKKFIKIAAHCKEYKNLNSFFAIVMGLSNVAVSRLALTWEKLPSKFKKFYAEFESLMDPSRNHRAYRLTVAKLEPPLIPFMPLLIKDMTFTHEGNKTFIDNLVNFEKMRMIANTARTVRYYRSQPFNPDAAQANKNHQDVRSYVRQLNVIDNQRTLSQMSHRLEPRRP
# Experiment: Validation qHTS for agonist of cAMP-regulated guanine nucleotide exchange factor 4 (EPAC2);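 for activation: exchange makes BODIPY-GDP fluorescence drop when released from Rap1B; series mostly up to about 150 µM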
# Details: EPAC2 Rap1B BODIPY-GDP exchange, fluorescence; activation: active compounds read high
# From the text: Principle Investigator: Xiaodong Cheng Ph.D.
# The University of Texas Medical Branch, […], TX
# In multi-cellular eukaryotic organisms, the effects of cAMP are transduced by two ubiquitously-expressed intracellular cAMP receptors, the classic protein kinase A/cAMP-dependent protein kinase (PKA/cAPK) and the more recently discovered exchange protein directly activated by cAMP/cAMP-regulated guanine nucleotide exchange factor (EPAC/cAMP-GEF). Both PKA and EPAC are ubiquitously expressed in all tissues, and an increase in intracellular cAMP levels will lead to the activation of both PKA and EPAC. Therefore, careful dissections of the individual role and relative contribution of EPAC and PKA within the overall cAMP signaling in various model systems are critical for further elucidating the mechanism of cAMP signaling. To date no EPAC-specific antagonists and agonist, as well as isoform-specific agonists have been reported, and developing EPAC-specific pharmacological probes to determine the physiological functions that EPAC play in the overall cAMP-mediated signaling remains a major challenge within the research field. Furthermore, identified regulators of EPAC may lead to new mechanism-based therapeutic strategies specifically targeting the EPAC / cAMP-signaling components as EPAC has been implicated to play important roles in major human pathological conditions such as diabetes, heart disease, and cancer.
# This qHTS will be used to screen the Molecular Libraries Small Molecule Repository (MLSMR) as a concentration-titration series using the NCGC unique quantitative screening (qHTS) platform to find activators for EPAC1. In addition, this assay will also be used as a counterscreen for the EPAC2 qHTS. This fluorescent based assay is developed and validated for EPAC1 that measures exchange using EPAC effector Rap1 complex with BODIPY-GDP, a GDP analog with a tethered fluorophores. Activators are identified by monitoring the change in fluorescence signal as the exchanged free BODIPY-GDP has a reduced fluorescence compared to Rap1-bound BODIPY-GDP. Increase in signal (activation) is the desired outcome for the EPAC1 agonist while no activity in this assay is desired for the EPAC2 agonist counterscreen.
# [1] de Rooij, J., Zwartkruis, F. J., Verheijen, M. H., Cool, R. H., Nijman, S. M., Wittinghofer, A., and Bos, J.L. (1998) Nature 396, 474-477.
# Briefly, three uL of reagents (100 nM EPAC2, 250 nM RAP1B-BODIPY-GDP, 50 uM GDP) were dispensed into a 1536-well Greiner black solid-bottom medium binding assay plate. Controls and test compounds (23 nL) were transferred to the plate via a Kalypsys pin tool equipped with a 1536-pin array. The plates were centrifuged at 1,000 rpm for 15 seconds followed by 5 minute incubation at room temperature. The assay plates were read at 5 minute intervals for 30 minutes in the ViewLux plate reader using 480nm excitation and 540nm emission filters. The results were normalized to the agonist positive control of 6.5 mM cAMP.
# % is set by controls: 0 for no effect and ±100 for the full control effect; potency is the fitted concentration of half-maximal effect.
SMILES,activation,Potency
COc1cccc2c1C(=O)c1c(O)c3c(c(O)c1C2=O)C[C@@](O)(C(C)=O)C[C@@H]3O[C@H]1C[C@H](N)[C@H](O)[C@H](C)O1,–,100 µM (active)
COc1ccccc1CN1[C@@H](CC(=O)O)c2ccccc2S1(=O)=O,-19.4%,–
C=C1CCC(OC(C)=O)/C(C)=C/CC2[C@H]1CC2(C)C (some centres undefined),-15.7%,–
C[C@@H](N)CCCP(=O)(O)O,-1.34%,–
OC(CN1CCCCC1)c1cc(-c2ccccc2)on1 (centres undefined),8.32%,–
Cc1c(C(=O)NCc2ccco2)cnn1-c1ncc2c(n1)-c1ccccc1CC2,-0.162%,–
O=C(c1cn(C2CCCN(Cc3cc(Cl)ccc3O)C2)nn1)N1CCCCC1 (centres undefined),-0.543%,–
COc1ccc(N2C(=O)[C@@H]3C[C@H]2CN3Cc2ccc3nccnc3c2)cc1Cl,-3.06%,–
CC(C)C[C@@H](CSc1ccccc1)N1CCN(C)CCC1=O,-9.44%,–
COc1cc2c(cc1OC)C(=O)N(C)CC2,-9.91%,–
COc1cc(CN2CCOc3ccc(C(O)c4cccnc4)cc3C2)cc(OC)c1 (centres undefined),-13.6%,–
CC[C@@]1(O)C(=O)OCc2c1cc1n(c2=O)Cc2cc3c(CN(C)C)c(O)ccc3nc2-1,–,89.1 µM (active)
COc1cccc(CNC(=O)c2c(OC)cc(=O)n3c2CCN(C(=O)c2cc(C)ccc2C)CC3)c1,-2.82%,–
CN(C)CCc1c[nH]c2ccc(C[C@H]3COC(=O)N3)cc12,–,126 µM (active)
CC(C)C[C@@H](CC#N)N1CCN(Cc2ccccc2)CCC1=O,-11.1%,–
CCOC(=O)c1c[nH]c2cc(OCC(C)C)c(OCC(C)C)cc2c1=O,-9.73%,–
COC(=O)CC[C@H](N)C(=O)O,-14%,–
O=C(c1ccncc1)N1CCC2(CCCN(c3ccc(-c4ccccc4)cc3)C2)CC1,-3.07%,–
Cn1c(C(c2cc3ccccc3n2C)c2cc3ccccc3n2C)cc2ccccc21,11.4%,–
Cn1c2c(c(=O)c3ccccc31)C[C@@H](O)C(C)(C)O2,-9.21%,–

SMILES,activation,Potency
Nc1ccc(O)cc1,25.8% and 23.8%,–
COc1ccc(-n2c(=O)c(-c3cccs3)nc3cnc(Nc4ccccc4)nc32)cc1,-5.89%,–
COc1cccc(Nc2ncc3nc(-c4cccs4)c(=O)n(-c4ccccc4)c3n2)c1,–,50.1 µM (active)
CSc1nnc(CNC(=O)c2c(-c3ccccc3)noc2C)n1-c1ccc(F)cc1,-0.342%,–
COCc1ccc(CN2CCOc3c(O)cc(-c4cc(C)c5ccc(F)cc5n4)cc3C2)o1,8.6%,–
Clc1cccc[n+]1CCc1ccccc1,-40.7%,–
COC(=O)c1ccccc1C(=O)NCC1Cc2cc(-c3nc(C)cnc3C)ccc2O1 (centres undefined),-20.8%,–
CN1CCN(c2ncc3nc(-c4cn(C)c5ccccc45)c(=O)n(Cc4cccs4)c3n2)CC1,-4.2%,–
CC[C@@]1(O)C(=O)OCc2c1cc1n(c2=O)Cc2cc3c([N+](=O)[O-])cccc3nc2-1,5.92%,–
Cc1cnc(-n2ncc(C(=O)NCc3ccccn3)c2C2CC2)nc1-c1cccs1,-5.87%,–
Cc1c(C(=O)NCCCc2ccncc2)cnn1-c1nccc(-c2ccccc2F)n1,-21.1%,–
O=C(NCc1ccncc1)c1cnn(-c2nccc(-c3cccs3)n2)c1C1CC1,-7.47%,–
CC(C)(CNC(=O)c1cnn(-c2nccc(-c3ccccc3F)n2)c1C1CC1)N1CCOCC1,-17.8%,–
COC(=O)C1C(O)CC[C@H]2CN3CCc4c([nH]c5ccccc45)C3C[C@H]12 (some centres undefined),2.5%,–
CN(C)c1ccc(/C=C/c2ccnc3ccccc23)cc1[N+](=O)[O-],-6.84%,–
COc1c(O)cc2c(=O)oc3c(OC)c(O)cc4c(=O)oc1c2c34,-13.8%,–
O=C(O)c1cccc(/C=C2/C[C@@H]3[C@@H](/C=C/[C@@H](O)C4CCCCC4)[C@H](O)C[C@@H]3O2)c1,15.9%,–
C=C1Cc2c(Cl)cc3[nH]c4c5c3c2[C@@]2(O)[C@@H]1C[C@@H]2C(C)(C)O[C@H]5[C@@H]1CC[C@@]2(O)[C@@]35O[C@@H]3[C@@H](O)[C@@H](C(=O)O)O[C@H]5CC[C@]2(C)[C@@]41C,-9.97%,–
C[C@]12CC[C@@H]3c4ccc(OC(=O)c5ccccc5)cc4CC[C@H]3[C@@H]1CC[C@@H]2O,-2.11%,–
